Test results: PubChem BioAssay AID1117264 (The Scripps Research Institute Molecular Screening Center, 2014)
In all, about 89,000 compounds went through this assay and about 440 (0.49%) were called active. Only a selection was taken, and actives are over-represented in it overall. Values without a mark were called inactive.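 How the source made its calls: active means inhibition above the mean inhibition across all screened compounds plus 3 SD (cut at about 11% in these data); inactive means the rest.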

molecular target: RNA-editing ligase 1, mitochondrial (Trypanosoma brucei brucei) (UniProt P86926); experiment: TbREL1 RNA ligase inhibitors, primary screen, biochemical, FRET fluorescence (AID 1117264); conditions: TbREL1 RNA ligation, at 9.66 µM, stronger effect = higher value;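 further: 0% = plate median of test wells and 100% = NSC42067 control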
Sequence (P86926 whole entry, looked up): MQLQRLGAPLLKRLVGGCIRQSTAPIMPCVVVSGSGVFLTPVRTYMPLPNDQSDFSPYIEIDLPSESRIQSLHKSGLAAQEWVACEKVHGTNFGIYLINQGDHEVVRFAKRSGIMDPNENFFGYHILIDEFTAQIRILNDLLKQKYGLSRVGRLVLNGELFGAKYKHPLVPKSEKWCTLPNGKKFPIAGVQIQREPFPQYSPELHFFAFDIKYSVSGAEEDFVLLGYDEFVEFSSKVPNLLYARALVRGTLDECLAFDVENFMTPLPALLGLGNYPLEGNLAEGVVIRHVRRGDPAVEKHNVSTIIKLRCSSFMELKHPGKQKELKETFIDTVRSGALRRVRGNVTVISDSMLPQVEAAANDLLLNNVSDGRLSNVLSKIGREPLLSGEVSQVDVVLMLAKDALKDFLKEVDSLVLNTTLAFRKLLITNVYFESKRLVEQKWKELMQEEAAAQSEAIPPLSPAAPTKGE

SMILES | inhibition
COc1ccc(-n2nnnc2C(c2cccc3ccccc23)N2CCC(n3c(=O)[nH]c4ccccc43)CC2)cc1 (stereo not given) | -2.29%
CCC(=NCCc1ccccc1)c1c(O)n(C2CCCCC2)c(=O)[nH]c1=O | -0.24%
COc1ccc(-c2nn(CCC#N)cc2C(=O)O)cc1 | -2.19%
CSc1ccc(C(=O)C2CCCN(Cc3ccn[nH]3)C2)cc1 (stereo not given) | 0.96%
O=c1[nH]c2ccccc2n1C1CCN(C(c2ccccc2)c2nnnn2Cc2ccccc2)CC1 (stereo not given) | 23.1% (active)
CCOP(=O)(OCC)C(NC(=O)NC)C(N)=O (stereo not given) | 2.84%
COC(=O)C1=C(c2ccccc2OCc2ccccc2)C[C@@H]2CC[C@H]1N2C(=O)NCc1ccc(OC)cc1 | -0.93%
COc1cccc(-c2nc3ccc(N4CCN(C)CC4)cc3[nH]2)c1 | 5.54%
CN1CCN(c2cc(N3CCNCC3)ccc2[N+](=O)[O-])CC1 | 13.9% (active)
COC(=O)C1=C(c2ccc(F)cc2OCc2ccccc2)C[C@@H]2CC[C@H]1N2C(=O)NCc1ccc(C(C)(C)C)cc1 | -1.57%
CN1CCN(C(=S)SCC(=O)Nc2ccc(Cl)cc2C(=O)c2ccccc2)CC1 | 2.78%
CCOC(=O)CNC(=O)N1Cc2cc(N3CCCCC3)ccc2-n2nncc2C1 | 2.4%
COc1cc(C(=O)N2Cc3ccc(Br)cc3-n3nncc3C2)cc(OC)c1OC | 2.36%
CC1CCCCN1Cc1cccnc1 (stereo not given) | 13.3% (active)
Cc1cccc(NC(=O)N2CC3CC(C2)c2cccc(=O)n2C3)c1 (stereo not given) | 3.86%
